# This is a sample that favours compounds with a hit; in the whole collection about 11% have one here.
# PI5P4Ka inh: qHTS for Inhibitors of phosphatidylinositol 5-phosphate 4-kinase (PI5P4K); max response, %; 1.2% of 330,000 active; AID 652105, 2013; Phosphatidylinositol 5-phosphate 4-kinase type-2 alpha (Homo sapiens), P48426; PI5P4Kalpha enzyme, ADP-Glo luminescence, 60 min; hits give low values; active means max response of -50% or lower; inconclusive means between -30% and -50%; inactive means -30% or higher; further: value at the top dose of about 77 µM; on the % scale 0 is the no-effect control and ±100 the full control effect
#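 PI5P4Kalpha ADP-Glo assay; 5 microM ATP final; 60 min RT reaction; HEPES pH 7.4/EGTA/CHAPS, 5% DMSO; controls lacking substrate or enzyme; luminescent end-point.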
# L3MBTL1 block: qHTS Assay for the Inhibitors of L3MBTL1; AlphaScreen L3MBTL1–H3K9me1 peptide binding; Potency, µM (series often up to 57.1 µM), without a hit: top-dose activity, negative = inhibition, actives largely listed as inhibitors; 0.66% of 230,000 active; AID 485360, 2010; further: potency means the concentration at half of the fitted maximal effect; on the % scale 0 is the no-effect control and ±100 the full control effect; nearly all actives have a fitted effect of over 60% in size
#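 Displacement of a biotinylated histone H3(1-15) peptide monomethylated at Lys9 (75 nM) from L3MBTL1 (50 nM) was measured by AlphaScreen after a 30 min room-temperature compound incubation; cefsulodin titration served as intraplate control.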
# BAZ2B block: qHTS Assay for Inhibitors of BAZ2B; AlphaScreen BAZ2B-H3K14Ac peptide displacement; Potency, µM (highest dose often 114 µM), without a hit: at the top dose activity change, negative = inhibition, most hits filed as inhibitors; 4.4% of 360,000 active; AID 504333, 2011; further: potency means the concentration at half of the fitted maximal effect; on the % scale 0 is the no-effect control and ±100 the full control effect; nearly all actives have a fitted effect of over 60% in size
# Target sequence (Q9UIF8 whole entry, looked up): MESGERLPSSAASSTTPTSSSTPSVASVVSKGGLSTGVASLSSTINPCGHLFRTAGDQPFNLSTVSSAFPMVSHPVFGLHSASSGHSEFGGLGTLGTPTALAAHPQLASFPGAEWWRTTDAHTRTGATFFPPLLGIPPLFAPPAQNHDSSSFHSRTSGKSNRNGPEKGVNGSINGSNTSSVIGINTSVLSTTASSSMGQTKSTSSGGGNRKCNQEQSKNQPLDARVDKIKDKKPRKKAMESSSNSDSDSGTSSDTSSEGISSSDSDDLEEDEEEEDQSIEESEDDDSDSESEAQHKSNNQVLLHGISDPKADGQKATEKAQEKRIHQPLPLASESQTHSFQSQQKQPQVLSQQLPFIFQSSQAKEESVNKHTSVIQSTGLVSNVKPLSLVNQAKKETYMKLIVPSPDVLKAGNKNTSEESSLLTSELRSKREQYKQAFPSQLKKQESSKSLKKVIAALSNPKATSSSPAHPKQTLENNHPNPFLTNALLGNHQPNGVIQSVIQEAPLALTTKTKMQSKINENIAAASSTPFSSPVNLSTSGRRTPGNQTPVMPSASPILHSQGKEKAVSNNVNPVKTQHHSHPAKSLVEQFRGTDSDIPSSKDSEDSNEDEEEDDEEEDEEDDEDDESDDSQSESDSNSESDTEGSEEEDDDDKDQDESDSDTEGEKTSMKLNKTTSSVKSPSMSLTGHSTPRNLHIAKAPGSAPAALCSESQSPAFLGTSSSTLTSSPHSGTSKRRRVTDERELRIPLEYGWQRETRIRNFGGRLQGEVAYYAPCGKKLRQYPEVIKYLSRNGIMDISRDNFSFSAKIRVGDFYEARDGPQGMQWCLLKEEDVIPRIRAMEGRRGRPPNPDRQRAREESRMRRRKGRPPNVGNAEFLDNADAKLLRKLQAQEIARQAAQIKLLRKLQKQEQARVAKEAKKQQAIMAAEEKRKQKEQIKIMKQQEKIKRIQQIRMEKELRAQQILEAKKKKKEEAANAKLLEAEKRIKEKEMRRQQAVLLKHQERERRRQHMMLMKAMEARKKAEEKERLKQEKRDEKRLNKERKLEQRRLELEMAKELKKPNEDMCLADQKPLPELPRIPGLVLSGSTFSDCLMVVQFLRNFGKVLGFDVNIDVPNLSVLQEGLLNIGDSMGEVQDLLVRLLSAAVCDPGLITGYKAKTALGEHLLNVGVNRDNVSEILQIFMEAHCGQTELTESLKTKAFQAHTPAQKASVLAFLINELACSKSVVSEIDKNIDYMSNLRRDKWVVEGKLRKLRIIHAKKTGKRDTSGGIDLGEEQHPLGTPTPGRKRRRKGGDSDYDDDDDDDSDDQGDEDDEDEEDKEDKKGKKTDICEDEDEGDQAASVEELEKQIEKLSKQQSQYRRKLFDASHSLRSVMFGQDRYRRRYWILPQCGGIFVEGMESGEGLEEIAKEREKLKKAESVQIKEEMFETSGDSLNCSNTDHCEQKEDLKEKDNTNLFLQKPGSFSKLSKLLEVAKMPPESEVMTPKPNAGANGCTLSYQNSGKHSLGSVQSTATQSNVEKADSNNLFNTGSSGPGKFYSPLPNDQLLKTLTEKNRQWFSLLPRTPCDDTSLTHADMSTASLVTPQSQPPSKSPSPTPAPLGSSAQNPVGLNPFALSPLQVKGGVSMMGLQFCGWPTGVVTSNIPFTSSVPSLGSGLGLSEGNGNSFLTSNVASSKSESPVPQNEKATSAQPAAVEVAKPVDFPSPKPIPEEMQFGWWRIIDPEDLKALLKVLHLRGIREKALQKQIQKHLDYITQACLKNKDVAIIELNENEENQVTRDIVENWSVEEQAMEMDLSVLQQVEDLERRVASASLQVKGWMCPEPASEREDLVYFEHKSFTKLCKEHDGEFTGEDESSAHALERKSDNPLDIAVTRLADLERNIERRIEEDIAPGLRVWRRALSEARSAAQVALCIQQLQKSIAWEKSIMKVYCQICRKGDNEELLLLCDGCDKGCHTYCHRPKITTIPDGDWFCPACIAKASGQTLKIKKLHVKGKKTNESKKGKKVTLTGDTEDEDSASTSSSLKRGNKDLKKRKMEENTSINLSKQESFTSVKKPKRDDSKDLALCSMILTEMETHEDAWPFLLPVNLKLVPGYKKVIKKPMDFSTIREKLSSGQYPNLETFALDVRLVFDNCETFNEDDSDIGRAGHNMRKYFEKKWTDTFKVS
#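 Compounds, titrated to a top concentration of 110 uM, were incubated 30 min at room temperature with preformed BAZ2B/acetyl-K14 H3 peptide complex (50 nM each). Proximity signal was measured by AlphaScreen after 20 min with beads.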
# HP1b binding inh: HTS for Inhibitors of HP1-beta Chromodomain Interactions with Methylated Histone Tails. Chromobox protein homolog 1 (Homo sapiens), P83916. AlphaScreen HP1-beta / biotin-H3K9me3 peptide binding. Potency, µM (highest dose often 114 µM), inactives show top-dose activity change, negative = inhibition, actives largely listed as inhibitors. 0.56% of 390,000 active; further: potency means the concentration at half of the fitted maximal effect; nearly all actives have a fitted effect of over 70% in size
#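 HP1-beta protein (50 nM final) preincubated 30 min at room temperature with biotinylated H3(1-18)K9me3 peptide (50 nM) in PBS pH 7.4, 0.01% Tween-20, then compound added for 30 min. AlphaScreen streptavidin donor/nickel chelate acceptor beads (10 ug/mL final), 30 min dark, luminescence read.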
# G9a inh: qHTS Assay for Inhibitors of Histone Lysine Methyltransferase G9a | Potency, µM (top dose mostly 102 µM), without a hit: top-dose activity, negative = inhibition, most hits filed as inhibitors | Histone-lysine N-methyltransferase EHMT2 (Homo sapiens), Q96KQ7 | AID 504332, 2011 | G9a H3K9 monomethylation, AlphaScreen, 2 h | 8.8% of 350,000 active; further: potency means the concentration at half of the fitted maximal effect; on the % scale 0 is the no-effect control and ±100 the full control effect; nearly all actives have a fitted effect of over 75% in size
#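 AlphaScreen read-out: biotin-H3K9 peptide (500 nM) methylation by 20 nM enzyme with 20 uM SAM, 2 h at room temperature after 15 min compound preincubation; anti-monomethyl H3K9 antibody plus donor/acceptor beads, 10 min dark.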
# JMJD2A Tudor: qHTS Assay for Inhibitors of JMJD2A-Tudor Domain; AlphaScreen JMJD2A-Tudor / H3K4me3 peptide binding; 4.4% of 390,000 active; Potency, µM (titrated, usually from 114 µM), without a hit: top-dose activity change, negative = inhibition, usual class: inhibitors; further: potency means the concentration at half of the fitted maximal effect; on the % scale 0 is the no-effect control and ±100 the full control effect; nearly all actives have a fitted effect of over 50% in size
# An asterisk follows results filed as active; ? = inconclusive; . = not tested or not shown; ! = not confirmed by another sample; [ ] = dose if it differs, or a comment. Unless noted, the call rests on the fitted dose curve; in most records, active means well fitted inhibition curve with a large enough effect; inconclusive means small, poorly fitted or top-dose-only effect; inactive means no such curve, though single readings can be large or run the other way.
SMILES,PI5P4Ka inh,L3MBTL1 block,BAZ2B block,HP1b binding inh,G9a inh,JMJD2A Tudor
CCOC(=O)c1c(NC(=O)c2cc(-c3ccccc3)on2)sc2c1CCCC2,.,.,8.4%,36.9%,-5.5%[59 µM],6.7%
Cc1ccccc1Nc1c(-c2cccnc2)nc2cccc(C)n12,0.0,.,?,29.9%,-28.5%,-27.4%
O=C(CCc1nc2ccccc2c(=O)[nH]1)Nc1cc(Cl)ccc1N1CCCC1,-2.0,-5.7%,6.3%,35.1%,14.1µM*,-6.8%
Cc1ccccc1Nc1c(-c2ccc(N3CCOCC3)cc2)nc2cccc(C)n12,.,.,?,?,14.1µM*,22.4µM*
O=C(CN1CCN(c2ccccc2F)CC1)N1CCc2ccccc21,3.6,.,-14.4%,0.3%,10.4%,-8.8%
Oc1cccc(C=NCc2ccccc2)c1O,-58.4*,.,?,-13.9%,?,-25.2%
Clc1ccc(OCCSc2ncccn2)c(Br)c1,16.3,112.5%,251.4%,130.0%,462.5%,128.1%
Cc1ccc(C(=O)Nc2cccc(C(=O)OCc3cc(=O)n4c5c(sc4n3)CCCC5)c2)cc1,.,.,-13.0%,22.8%,8.1%[12.7 µM],7.6%
Cc1cccc(NC(=S)NNC(=O)c2ccco2)c1,.,1.9%,-6.1%,2.2%,-8.9%[12.7 µM],-18.3%
CCOc1ccc(-n2c(C)c(C(C)=O)c(C(C)=O)c2C)cc1,5.4,-4.8%,-29.4%,-9.6%,-18.4%[59 µM],-16.5%
O=[N+]([O-])c1ccc(Cl)cc1N1CCCC1,1.6,-15.9%,?,10.1%,.,-34.5%
COc1ccc(CCNC(=O)CSc2ccc(-c3ccco3)nn2)cc1OC,3.4,.,3.7%,52.2%,44.7µM*,-8.2%
Clc1ccc(CN2CCCCCCC2)cc1Cl,0.0,14.4%,-11.6%,-38.0%,?,28.2µM*
O=C(c1ccncc1)N1CCN(CCc2ccccc2)CC1,-0.5,1.0%,-2.7%,52.3%,25.7%,-7.9%
Cc1cc(C)cc(OCC(=O)N/N=C/c2ccccn2)c1,-0.9,.,79.4µM*,39.3%,?,?
CCOc1cccc(/C(O)=C2/C(=O)C(=O)N(CCN3CCOCC3)C2c2ccncc2)c1 (stereo unspecified),.,11.3%,?,.,.,.
CSCCC(NC(=O)c1ccccc1Cl)C(=O)Nc1ccncc1 (stereo unspecified),1.8,-6.9%,8.8%,20.9%,39.8µM*,-13.8%
Clc1ccc(CN2CCCCCC2)cc1,5.9,-3.6%,?,?,12.6µM*,1.78µM*
O=C(CN1C(=O)C(=O)N(CCC2=CCCCC2)C1=O)c1c[nH]c2ccccc12,10.7,-5.0%,.,2.2%,.,-26.7%
Cc1cc(/C=C(/C#N)c2nc3ccccc3[nH]2)c(C)n1-c1ccccc1C(=O)O,-22.8,.,50.1µM*,-15.4%,31.6µM*,-35.4%
C[C@H](N)c1nnc(SCC(=O)N(C)C)o1,-0.9,?,?,49.4%,8.91µM*,?
CCN(CC)CCOCCOC(=O)C1(c2ccccc2)CCCC1,-2.5,.,.,12.5%,29.9µM*!,31.6µM*
CC(=O)N1CCN(c2ccc(NC(=O)c3ccccc3)cc2)CC1,1.4,-1.8%,3.1%,28.5%,9.1%,-4.7%
O=C(CNC(=S)N(CCCN1CCOCC1)Cc1cccs1)NCc1ccccc1Cl,-1.2,.,-18.3%,65.8%,70.8µM*,-16.3%
CC(=O)c1c2c3c(c(Br)ccc3n(C)c1=O)C(=O)c1ccccc1-2,-14.3,.,?,-20.5%[57 µM],.,-35.8%

# Screening results: PubChem BioAssay, National Center for Advancing Translational Sciences (NCATS)
